The text below walks through data of PubChem BioAssay (EPA / NIEHS).

Assay [1] can be described thus: Tanguay_ZF_120hpf_JAW_legacy: (Legacy) Oregon State University Tanguay Lab 120 Hour Post-fertilization zebrafish Assay for Jaw Malformation (AID 2283638). The method, boiled down: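 Steps: dechorionate 4 hpf embryos (pronase); plate 1/well at 6 hpf; add test chemical, 0.64% DMSO final; seal, cover, hold at 28C statically to 120 hpf; score jaw defect presence/absence microscopically. Dead embryos not scored.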

A short description of assay [2]: Tanguay_ZF_120hpf_OTIC_legacy: (Legacy) Oregon State University Tanguay Lab 120 Hour Post-fertilization zebrafish Assay for Otic Vesicle Malformation (AID 2283639). The method, boiled down: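 Statically exposed wild-type 5D zebrafish embryos, kept sealed and dark at 28C through 120 hours post fertilization, were examined by brightfield microscopy for otic vesicle defects. Responses were recorded as present or absent and analysed relative to DMSO.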

Assay [3] in a line: Tanguay_ZF_120hpf_BRAI_legacy: (Legacy) Oregon State University Tanguay Lab 120 Hour Post-fertilization zebrafish Assay for Brain Malformation (AID 2283641). The method, boiled down:
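Wild-type 5D larvae, static waterborne exposure to 120 hpf, 28C, 0.64% v/v DMSO. Brightfield scoring of brain defects, binary; dead embryos excluded. Positive ctrl 5uM trimethyltin chloride.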

Assay [4] in a line: Tanguay_ZF_120hpf_CFIN_legacy: (Legacy) Oregon State University Tanguay Lab 120 Hour Post-fertilization zebrafish Assay for Caudal Fin Malformation (AID 2283649). The method, boiled down:
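Binary presence or absence of caudal fin malformation at 120 hpf, read by brightfield microscopy, with DMSO as baseline. Larvae came from 5D wild-type embryos exposed statically from 6 hpf at 28C after pronase dechorionation.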

A short description of assay [5]: Tanguay_ZF_120hpf_PIG_legacy: (Legacy) Oregon State University Tanguay Lab 120 Hour Post-fertilization zebrafish Assay for Pigmentation Malformation (AID 2283650). The method in brief:
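Pigment malformation recorded as a binary call at 120 hpf in zebrafish (Tropical 5D) exposed singly from 6 hpf after pronase dechorionation. Static, sealed, 28C exposure, 0.64% DMSO; mortality excludes scoring; positive-direction fit against DMSO.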

Assay [6] can be described thus: Tanguay_ZF_120hpf_CIRC_legacy: (Legacy) Oregon State University Tanguay Lab 120 Hour Post-fertilization zebrafish Assay for Circulatory Malformation (AID 2283651). The method, boiled down: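 Embryos are dechorionated at 4 hpf, plated one per well at 6 hpf, then held under static exposure at 28C until 120 hpf. Malformations are recorded as binary calls; mortality excludes other endpoints.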

Assay [7] is described as follows: Tanguay_ZF_120hpf_SWIM_legacy: (Legacy) Oregon State University Tanguay Lab 120 Hour Post-fertilization zebrafish Assay for Swim Bladder Malformation (AID 2283654).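 Note: swim bladder malformation in each larva scored yes or no under brightfield.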 The method, boiled down:
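Scoring is binary for swim bladder defects at 120 hpf, by brightfield inspection of zebrafish larvae. Embryos were exposed singly from 6 hpf after pronase dechorionation, at 28C with 0.64% DMSO; mortality excluded scoring.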

The nature of assay [8]: Tanguay_ZF_120hpf_TRUN_legacy: (Legacy) Oregon State University Tanguay Lab 120 Hour Post-fertilization zebrafish Assay for Truncated Body (AID 2283655). The method in brief:
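Truncated body is recorded as a binary endpoint at 120 hpf by brightfield imaging of wild-type 5D larvae. Exposure runs statically from 6 hpf at 28C with 0.64% DMSO; embryos dying earlier are not scored.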

Assay [9] can be described thus: Tanguay_ZF_120hpf_TR_legacy: (Legacy) Oregon State University Tanguay Lab 120 Hour Post-fertilization zebrafish Assay for Touch Response (AID 2283667). The method in brief:
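Binary touch-response endpoint in larvae at 120 hpf after static waterborne exposure from embryo stage (28°C, 0.64% DMSO vehicle, 5 uM trimethyltin chloride as positive control); embryos dead at 24 or 120 hpf excluded; fitted as gain versus DMSO.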

For assay [10], the system named is Thyroperoxidase (TPO), gene 54314. Briefly: CCTE_Simmons_AUR_rTPO: CCTE's Amplex UltraRed Assay for Thyroperoxidase (TPO) Inhibition, Simmons Lab (AID 2283662).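 Note: potency for loss of signal meaning inhibition of peroxidase activity.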 The method, boiled down:
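Rat thyroid microsomes (5 ug protein) were incubated with test compound (8 concentrations, 5 nM–87.5 uM final, 0.5% DMSO), 25 uM Amplex UltraRed and 300 uM H2O2 in 200 mM phosphate buffer for 30 min at 37C in the dark; fluorescence read at 544/590 nm.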

Assay [11] is described as follows: CCTE_Simmons_CellTiterGLO_HEK293T: Viability Assessment in CCTE's Assays for Thyroperoxidase (TPO) Inhibition, Simmons Lab (AID 2283665). The method, boiled down: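 Cells were seeded overnight, then exposed to an eight-point series up to 87.5 uM final for 24 hours. CellTiter-Glo reagent was added and luminescence read after 20 min, giving ATP-based viability versus DMSO.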

Assay [12] can be described thus: Tanguay_ZF_120hpf_PFIN_legacy: (Legacy) Oregon State University Tanguay Lab 120 Hour Post-fertilization zebrafish Assay for Pectoral Fin Malformation (AID 2283648).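 Note: each larva judged yes or no for fin defect by brightfield with dead larvae skipped.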 The method, boiled down: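 Pectoral fin malformation was recorded as a binary endpoint at 120 hpf in wild-type Tropical 5D larvae, which had been dechorionated and exposed statically from 6 hpf at 28C in 0.64% DMSO. Dead embryos were excluded.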

A short description of assay [13]: Tanguay_ZF_120hpf_NC_legacy: (Legacy) Oregon State University Tanguay Lab 120 Hour Post-fertilization zebrafish Assay for Notochord and Tail Malformation (AID 2283656). The method, boiled down: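 Binary scoring of notochord distortion by brightfield microscopy; embryos dying were not scored. Wild-type Tropical 5D embryos, chorion removed, exposed singly and statically from 6 to 120 hpf, 28C, sealed, 0.64% DMSO.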

Assay [14] in a line: Tanguay_ZF_120hpf_SOMI_legacy: (Legacy) Oregon State University Tanguay Lab 120 Hour Post-fertilization zebrafish Assay for Somite Malformation (AID 2283647). The method, boiled down: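 Read-out: presence or absence of somite malformation in 120 hpf larvae, gain-of-signal relative to DMSO baseline. Embryos lacked chorion (pronase, 4 hpf) and were exposed statically from 6 hpf at 28C; dead larvae not scored.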

Assay [15] can be described thus: Tanguay_ZF_120hpf_PE_legacy: (Legacy) Oregon State University Tanguay Lab 120 Hour Post-fertilization zebrafish Assay for Pericardial Edema (AID 2283640). The method, boiled down: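 Embryos from wild-type 5D adults were staged, then dosed in 0.64% DMSO. They were kept sealed in the dark at 28C until 120 hpf. Pericardial edema was then recorded as present or absent.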

Inconclusive results are not listed. Active and inactive are the calls of the source. Rule for the calls: active = hit-call score of the fitted dose curve at least 0.9, where 1 is the maximum; inconclusive = response in the unintended direction; inactive = score below 0.9.

In the case of `Cc1ncc([C@@H](CCCCCCc2ccc3c(n2)NCCC3)CC(=O)O)cn1`, the result in [1], in [2], in [3], in [4], in assay [5] and in [6] was inactive. Also, the compound was classed as inactive in assay [7], in assay [8] and in assay [9].
As to `CCOC(N)=O`, the call in assay [1], in [2], in assay [3], in assay [4], in assay [5] and in assay [6] was inactive. Moreover, the compound was classed as inactive in assay [7] and in assay [9].
Take `OC[C@H]1O[C@@H]2O[C@H]3[C@H](O)[C@@H](O)[C@@H](O[C@H]4[C@H](O)[C@@H](O)[C@@H](O[C@H]5[C@H](O)[C@@H](O)[C@@H](O[C@H]6[C@H](O)[C@@H](O)[C@@H](O[C@H]7[C@H](O)[C@@H](O)[C@@H](O[C@H]1[C@H](O)[C@H]2O)O[C@@H]7CO)O[C@@H]6CO)O[C@@H]5CO)O[C@@H]4CO)O[C@@H]3CO`: the call in assay [1], in [2], in [3], in [4], in [5] and in assay [6] was inactive. The result in assay [7] and in [9] was inactive.
One may read the AC50 as the concentration at which the activity in the assay is half-maximal. On to `Cc1cccc(O)c1C`, for which, in assay [10], the AC50 is 17.3 µM (active). Also, the call in assay [11] was inactive.
`NNC(=O)c1ccncc1`: the compound was called inactive in assay [1], in assay [2], in assay [3], in assay [12], in assay [4] and in assay [5]. The compound was called inactive in assay [7], in [8], in assay [11] and in assay [9]. Moreover, the concentration at half-maximal activity (AC50) in assay [10] is 1.92 µM (active).
For `OCCOCCOCCO`, the call in [1], in assay [2], in assay [3], in assay [4], in assay [5] and in assay [6] was inactive. The result in [7], in [13] and in [9] was inactive.
On to `C=CN1CCCC1=O`, for which the compound was classed as inactive in assay [1], in assay [2], in assay [12], in assay [5] and in [7].
As to `COCc1nnc(-c2ccc[n+]([O-])c2)n1-c1c(Cl)c(Cl)cc2[nH]c(=O)c(=O)[nH]c12`, the outcome in assay [1], in assay [2], in assay [14], in assay [4], in [5] and in [6] was inactive. The call in [9] was inactive.
Take `CNC(C)=O`: the compound was classed as inactive in [1], in assay [15], in assay [3], in assay [4], in [5] and in assay [6]. Moreover, the call in [7], in assay [8] and in [9] was inactive.
On to `CCCOc1ccc(S(=O)(=O)N2CCN(CC)CC2)cc1-c1nc2c(CC)n(Cc3ccccn3)nc2c(=O)[nH]1`, for which the outcome in assay [1], in assay [2], in assay [3], in assay [4], in assay [5] and in [6] was inactive. Also, the compound was called inactive in [7], in assay [8] and in [9].
